About 83,000 compounds went through this panel and 20% of them were active in at least one assay; those are over-represented in the sample as a whole.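 Each cell line was grown in a 96-well plate and treated with one concentration of compound for 48 hours. Values below 10 were considered active.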 Active and inactive are the calls of the source.
How the values were obtained:
Test in all cases: NCI-60 one-dose screen, 48 h (100 = growth as untreated, 0 = no growth, -100 = all killed)
Conditions in all cases: 10 µM unless noted
[1] = test system: T-47D breast
[2] = test system: BT-549 breast
[3] = test system: MDA-MB-435 melanoma
[4] = test system: SW-620 colon
[5] = test system: MCF7 breast
[6] = test system: HCT-116 colon
[7] = test system: HCC-2998 colon
[8] = test system: KM12 colon

Measured: growth

Cc1ccc2oc(=O)cc(-c3sc(N4CCCCC4)nc3-c3ccccc3)c2c1
inactive: [1] 76.8% | [2] 91.2% | [3] 103% | [4] 96.5% | [5] 70.5% | [6] 89% | [7] 99.3% | [8] 94.8%

COc1ccc(C2NC(=O)Nc3ccccc32)c(OC)c1 (stereo not drawn)
inactive: [1] 91.4% | [2] 109% | [3] 101% | [4] 114% | [5] 84.6% | [6] 104% | [7] 92.7% | [8] 110%

NC(=O)NCC1CCCCC1
inactive: [1] 97.7% | [2] 104% | [3] 102% | [4] 108% | [5] 90.6% | [6] 106% | [7] 95.5% | [8] 102%

CC(C)(C)c1cc(-n2c(-c3ccc(Cl)cc3)nc3cc(C(=O)Nc4ccc(Cl)cc4)ccc32)n[nH]1
inactive: [1] 25.2% | [2] 58.7% | [3] 73.3% | [4] 55.9% | [5] 38.5% | [6] 28.2% | [7] 63.9% | [8] 25.9%

Cn1cccc1/C=C1/SC(=S)N(CCc2ccc(O)cc2)C1=O
inactive: [1] 42% | [2] 41.4% | [4] 31.6% | [5] 33.8% | [6] 21.4% | [7] 77.4% | [8] 40.5%
active: [3] -27.9%

Cc1cc(N(CCCNc2ccnc3cc(Cl)ccc23)Cc2ccco2)nc(Cl)n1
inactive: [1] 21.8% | [2] 35.2% | [3] 72.2% | [4] 66.2% | [5] 42.4% | [6] 28.2% | [7] 75.2% | [8] 65.7%

O=C1/C(=C\c2ccco2)SC(=S)N1CCc1ccc(O)cc1
inactive: [1] 67.6% | [2] 87.2% | [3] 93.7% | [4] 109% | [5] 114% | [6] 96.1% | [7] 116% | [8] 85.5%

CCCC1CCCCN1C(=O)OCC(C)C (stereo not drawn)
inactive: [1] 104% | [2] 114% | [3] 100% | [4] 98.4% | [5] 100% | [6] 103% | [7] 125% | [8] 105%

C[C@@H](Oc1ccc(C(=O)NS(=O)(=O)C(C)(C)C)cc1C(F)(F)F)c1ccc(Oc2ccccc2)cn1
active: [3] -50.1%
inactive: [1] 39% | [2] 27.6% | [4] 23.3% | [5] 15% | [6] 25.5% | [7] 61.1% | [8] 28.3%

N#Cc1c(-c2ccc(O)cc2)c2c(N)nn(-c3ccccc3)c2[nH]c1=O
inactive: [1] 112% | [2] 111% | [3] 108% | [4] 102% | [5] 101% | [6] 108% | [7] 110% | [8] 102%

CCC(c1ccc(OC)cc1)C(CC)c1ccc(O)c(CN2CCCCC2)c1 (stereo not drawn)
active: [7] 6.27%
inactive: [1] 36.9% | [2] 72.1% | [3] 81.6% | [4] 71.6% | [5] 63% | [6] 38.7% | [8] 79.7%

COc1cc(C(=O)/C=C/c2cc(-c3ccc4c(c3)OCO4)n[nH]2)cc(OC)c1OC
inactive: [1] 19.7% | [3] 40% | [7] 85.4%
active: [2] -11.2% | [4] -15.1% | [5] 6.06% | [6] 6.54% | [8] 1.81%

CCN1CCN(C(=O)[C@]23CCC(C)(C)C[C@@H]2C2=CC[C@@H]4[C@@]5(C)C/C(=C/c6ccncc6)C(=O)C(C)(C)[C@@H]5CC[C@@]4(C)[C@]2(C)CC3)CC1
active: [1] -2.08% | [2] -5.92% | [3] -29.9% | [4] -54.1% | [5] -53.6% | [6] -92.4% | [7] -68.8% | [8] -39.9%

Oc1ccc(Nc2ccccc2)cc1
inactive: [1] 91.7% | [2] 74% | [3] 75.8% | [4] 88.7% | [5] 89.2% | [6] 99.2% | [7] 107% | [8] 79.1%

COc1ccc(-c2n[nH]nc2-c2cc3ccccc3s2)cc1O
inactive: [1] 43.8% | [2] 24.1% | [4] 26.6% | [5] 19.7% | [6] 18.2% | [7] 29.2% | [8] 22.7%
active: [3] -32.9%

c1cc(N2CCCC2)c2nc(-c3[nH]ncc3Nc3ncnc4[nH]ccc34)[nH]c2c1
active: [1] 0.99% | [2] -37% | [3] -80.8% | [4] 2.01% | [5] -23% | [6] -9.45% | [7] -30.4% | [8] -20.4%

Source: PubChem BioAssay (NCI)
